# Key:
# Experiment in all cases: DAPPL (digital affinity profiling via proximity ligation, sequencing); 10 mM Tris-HCl pH 7.5, 50 mM NaCl, 1 mM DTT, 4% glycerol, room temperature, 30 min; GST-TFs on glutathione beads, 16-mer random dsDNA library, 0.1% formaldehyde crosslink after washing; high values mean tight binding
# [1] = target: T1, FLI1 (Homo sapiens, UniProt Q01543 1-452); conditions: protein: recombinant; tags: N-terminal GST; dsDNA, one strand shown
# T1 sequence: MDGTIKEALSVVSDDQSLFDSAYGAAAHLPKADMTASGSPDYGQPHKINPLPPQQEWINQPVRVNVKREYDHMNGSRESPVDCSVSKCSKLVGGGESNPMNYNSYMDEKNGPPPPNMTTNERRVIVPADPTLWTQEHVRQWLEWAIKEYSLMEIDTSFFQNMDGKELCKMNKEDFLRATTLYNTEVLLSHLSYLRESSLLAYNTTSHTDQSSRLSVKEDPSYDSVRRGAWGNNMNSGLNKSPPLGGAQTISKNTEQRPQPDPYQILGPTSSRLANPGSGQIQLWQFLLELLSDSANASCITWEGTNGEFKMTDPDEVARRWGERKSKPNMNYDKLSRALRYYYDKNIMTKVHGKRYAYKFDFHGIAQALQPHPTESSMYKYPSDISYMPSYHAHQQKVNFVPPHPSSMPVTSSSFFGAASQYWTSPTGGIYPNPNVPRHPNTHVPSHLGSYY
# Method in brief: (§1)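 Beads coated with glutathione captured GST-fused human transcription factors that had been expressed in yeast, and the factors were then given DNA barcodes and pooled with a tag-only sample. The pools were incubated with 200 nmole of a random double-stranded 16-mer DNA library in Tris/NaCl/DTT/glycerol buffer for 30 min at room temperature, washed, crosslinked with 0.1% formaldehyde and proximity-ligated with BsaI/T4 ligase at 37 °C for 1 h. PCR amplification and Illumina NextSeq500 sequencing came last. Binding signal is each hexamer's read frequency for a factor divided by its frequency for the tag-only sample.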
# [2] = target: T2, ELK1 (Homo sapiens, UniProt P19419 1-428); conditions: protein: recombinant; tags: N-terminal GST; dsDNA, one strand shown
# T2 sequence: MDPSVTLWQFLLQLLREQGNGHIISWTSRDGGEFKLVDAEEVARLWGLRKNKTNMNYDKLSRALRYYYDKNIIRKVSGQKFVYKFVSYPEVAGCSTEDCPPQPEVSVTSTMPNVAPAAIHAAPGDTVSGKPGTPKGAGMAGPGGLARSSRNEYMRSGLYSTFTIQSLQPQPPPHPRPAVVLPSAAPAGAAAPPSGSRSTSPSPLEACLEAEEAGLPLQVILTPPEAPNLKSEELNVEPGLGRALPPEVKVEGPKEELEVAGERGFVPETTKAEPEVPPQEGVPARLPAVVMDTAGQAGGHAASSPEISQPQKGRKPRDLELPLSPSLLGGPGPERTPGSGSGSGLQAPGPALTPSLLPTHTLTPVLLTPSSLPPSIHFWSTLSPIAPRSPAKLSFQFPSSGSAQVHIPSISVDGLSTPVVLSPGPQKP
# Method in brief: as §1
# [3] = target: T3, GABPA (Homo sapiens, UniProt Q06546 1-454); conditions: protein: recombinant; tags: N-terminal GST; dsDNA, one strand shown
# T3 sequence: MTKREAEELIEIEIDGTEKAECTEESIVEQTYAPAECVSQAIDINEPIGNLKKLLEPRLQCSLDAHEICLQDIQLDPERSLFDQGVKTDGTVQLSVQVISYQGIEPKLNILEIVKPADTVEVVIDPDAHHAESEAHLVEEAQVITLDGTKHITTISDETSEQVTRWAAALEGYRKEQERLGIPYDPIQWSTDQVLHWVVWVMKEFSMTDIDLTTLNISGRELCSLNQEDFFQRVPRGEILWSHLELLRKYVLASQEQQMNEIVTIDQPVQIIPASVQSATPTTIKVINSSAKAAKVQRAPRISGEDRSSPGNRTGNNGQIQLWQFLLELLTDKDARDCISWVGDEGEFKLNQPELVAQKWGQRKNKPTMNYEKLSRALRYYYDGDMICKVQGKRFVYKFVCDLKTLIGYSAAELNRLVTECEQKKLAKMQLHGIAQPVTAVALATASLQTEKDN
# Method in brief: as §1
# [4] = target: T4, ERG (Homo sapiens, UniProt P11308 1-479); conditions: protein: recombinant; tags: N-terminal GST; dsDNA, one strand shown
# T4 sequence: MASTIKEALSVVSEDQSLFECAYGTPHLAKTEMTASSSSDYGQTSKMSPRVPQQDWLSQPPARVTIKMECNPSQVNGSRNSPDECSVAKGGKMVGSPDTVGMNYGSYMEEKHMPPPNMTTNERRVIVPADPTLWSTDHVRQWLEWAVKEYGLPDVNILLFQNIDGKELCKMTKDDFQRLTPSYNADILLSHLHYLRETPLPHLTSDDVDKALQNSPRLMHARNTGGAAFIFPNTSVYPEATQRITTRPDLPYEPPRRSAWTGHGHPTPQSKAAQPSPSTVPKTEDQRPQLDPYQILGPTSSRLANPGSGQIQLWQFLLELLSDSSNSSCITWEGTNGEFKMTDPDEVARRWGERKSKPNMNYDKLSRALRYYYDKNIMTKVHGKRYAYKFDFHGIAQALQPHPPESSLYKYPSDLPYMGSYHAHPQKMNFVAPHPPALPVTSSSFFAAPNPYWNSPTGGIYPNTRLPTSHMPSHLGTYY
# Method in brief: as §1
# [5] = target: ELF1 (Homo sapiens, UniProt P32519 1-619); conditions: protein: recombinant; tags: N-terminal GST; dsDNA, one strand shown
# Sequence of ELF1 (P32519 whole entry): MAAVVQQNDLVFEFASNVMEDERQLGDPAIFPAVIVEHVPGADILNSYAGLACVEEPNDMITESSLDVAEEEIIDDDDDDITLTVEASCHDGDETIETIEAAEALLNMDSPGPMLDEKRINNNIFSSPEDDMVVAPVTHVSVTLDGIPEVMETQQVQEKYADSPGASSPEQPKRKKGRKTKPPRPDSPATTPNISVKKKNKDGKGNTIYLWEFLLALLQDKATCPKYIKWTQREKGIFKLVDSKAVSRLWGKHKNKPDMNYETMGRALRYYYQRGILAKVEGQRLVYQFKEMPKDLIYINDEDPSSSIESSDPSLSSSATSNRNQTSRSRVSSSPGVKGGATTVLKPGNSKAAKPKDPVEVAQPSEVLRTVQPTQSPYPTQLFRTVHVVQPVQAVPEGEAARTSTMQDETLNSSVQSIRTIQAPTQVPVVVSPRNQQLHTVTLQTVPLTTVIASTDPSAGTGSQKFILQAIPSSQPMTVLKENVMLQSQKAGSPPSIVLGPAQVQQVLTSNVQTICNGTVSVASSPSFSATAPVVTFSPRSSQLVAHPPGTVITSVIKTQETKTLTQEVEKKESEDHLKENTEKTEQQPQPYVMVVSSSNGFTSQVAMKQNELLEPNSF
# Method in brief: as §1
# [6] = target: T5, EHF (Homo sapiens, UniProt Q9NZC4 1-300); conditions: protein: recombinant; tags: N-terminal GST; dsDNA, one strand shown
# T5 sequence: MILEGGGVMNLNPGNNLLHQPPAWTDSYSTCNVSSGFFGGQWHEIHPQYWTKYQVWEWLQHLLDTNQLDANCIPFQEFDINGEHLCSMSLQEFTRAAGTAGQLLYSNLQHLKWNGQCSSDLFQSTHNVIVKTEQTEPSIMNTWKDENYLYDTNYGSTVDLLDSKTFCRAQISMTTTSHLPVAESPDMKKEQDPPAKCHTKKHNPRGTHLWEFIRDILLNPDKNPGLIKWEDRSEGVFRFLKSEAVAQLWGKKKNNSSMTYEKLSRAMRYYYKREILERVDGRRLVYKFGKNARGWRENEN
# Method in brief: as §1
# [7] = target: SPI1 (Homo sapiens, UniProt P17947 1-270); conditions: protein: recombinant; tags: N-terminal GST; dsDNA, one strand shown
# Method in brief: as §1
# [8] = target: SPIB (Homo sapiens, UniProt Q01892 1-262); conditions: protein: recombinant; tags: N-terminal GST; dsDNA, one strand shown
# Sequence of SPIB (Q01892 whole entry): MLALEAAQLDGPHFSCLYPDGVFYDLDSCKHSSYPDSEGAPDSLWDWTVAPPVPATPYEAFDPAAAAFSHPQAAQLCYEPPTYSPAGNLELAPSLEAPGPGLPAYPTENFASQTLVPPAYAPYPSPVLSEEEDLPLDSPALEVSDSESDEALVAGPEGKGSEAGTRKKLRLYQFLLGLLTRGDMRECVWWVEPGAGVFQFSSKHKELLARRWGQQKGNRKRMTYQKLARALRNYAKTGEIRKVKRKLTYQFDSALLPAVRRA
# Method in brief: as §1
# [9] = target: T6, ELK3 (Homo sapiens, UniProt P41970 1-407); conditions: protein: recombinant; tags: N-terminal GST; dsDNA, one strand shown
# T6 sequence: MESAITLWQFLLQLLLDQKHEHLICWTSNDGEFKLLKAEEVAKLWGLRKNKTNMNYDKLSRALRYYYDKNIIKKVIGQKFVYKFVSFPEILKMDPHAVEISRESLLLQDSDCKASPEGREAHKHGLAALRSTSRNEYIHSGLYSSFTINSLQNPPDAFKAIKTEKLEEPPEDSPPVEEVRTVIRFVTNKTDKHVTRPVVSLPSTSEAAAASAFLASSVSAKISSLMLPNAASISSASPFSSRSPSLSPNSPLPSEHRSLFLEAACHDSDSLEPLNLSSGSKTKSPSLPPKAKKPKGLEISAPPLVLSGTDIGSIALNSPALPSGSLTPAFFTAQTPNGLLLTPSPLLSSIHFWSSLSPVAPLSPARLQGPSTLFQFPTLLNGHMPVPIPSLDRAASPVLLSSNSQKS
# Method in brief: as §1
# [10] = target: T7, FEV (Homo sapiens, UniProt Q99581 1-238); conditions: protein: recombinant; tags: N-terminal GST; dsDNA, one strand shown
# T7 sequence: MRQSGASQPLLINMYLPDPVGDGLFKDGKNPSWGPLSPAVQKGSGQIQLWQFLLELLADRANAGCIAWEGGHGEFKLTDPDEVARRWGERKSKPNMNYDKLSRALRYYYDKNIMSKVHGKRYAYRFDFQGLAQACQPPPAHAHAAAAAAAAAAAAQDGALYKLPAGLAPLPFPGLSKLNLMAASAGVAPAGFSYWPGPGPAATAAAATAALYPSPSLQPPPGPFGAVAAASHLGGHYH
# Method in brief: as §1
# [11] = target: ETV5 (Homo sapiens, UniProt P41161 1-510); conditions: protein: recombinant; tags: N-terminal GST; dsDNA, one strand shown
# Sequence of ETV5 (P41161 whole entry): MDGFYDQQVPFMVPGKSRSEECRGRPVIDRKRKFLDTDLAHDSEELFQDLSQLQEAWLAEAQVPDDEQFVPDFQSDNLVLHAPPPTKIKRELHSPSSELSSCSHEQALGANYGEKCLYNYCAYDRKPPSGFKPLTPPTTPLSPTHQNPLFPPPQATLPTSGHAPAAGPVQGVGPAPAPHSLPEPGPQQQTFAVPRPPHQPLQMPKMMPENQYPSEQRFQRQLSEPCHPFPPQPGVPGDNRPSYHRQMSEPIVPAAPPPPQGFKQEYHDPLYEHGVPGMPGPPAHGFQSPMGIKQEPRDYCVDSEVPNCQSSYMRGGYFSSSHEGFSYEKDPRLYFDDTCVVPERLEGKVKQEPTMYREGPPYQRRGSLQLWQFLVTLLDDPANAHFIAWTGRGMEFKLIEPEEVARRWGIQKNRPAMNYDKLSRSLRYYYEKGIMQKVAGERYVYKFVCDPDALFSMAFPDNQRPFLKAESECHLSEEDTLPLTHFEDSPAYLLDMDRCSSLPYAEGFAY
# Method in brief: as §1
# [12] = target: HSF1 (Homo sapiens, UniProt Q00613 1-529); conditions: protein: recombinant; tags: N-terminal GST; chain copies: 3; dsDNA, one strand shown
# Sequence of HSF1 (Q00613 whole entry): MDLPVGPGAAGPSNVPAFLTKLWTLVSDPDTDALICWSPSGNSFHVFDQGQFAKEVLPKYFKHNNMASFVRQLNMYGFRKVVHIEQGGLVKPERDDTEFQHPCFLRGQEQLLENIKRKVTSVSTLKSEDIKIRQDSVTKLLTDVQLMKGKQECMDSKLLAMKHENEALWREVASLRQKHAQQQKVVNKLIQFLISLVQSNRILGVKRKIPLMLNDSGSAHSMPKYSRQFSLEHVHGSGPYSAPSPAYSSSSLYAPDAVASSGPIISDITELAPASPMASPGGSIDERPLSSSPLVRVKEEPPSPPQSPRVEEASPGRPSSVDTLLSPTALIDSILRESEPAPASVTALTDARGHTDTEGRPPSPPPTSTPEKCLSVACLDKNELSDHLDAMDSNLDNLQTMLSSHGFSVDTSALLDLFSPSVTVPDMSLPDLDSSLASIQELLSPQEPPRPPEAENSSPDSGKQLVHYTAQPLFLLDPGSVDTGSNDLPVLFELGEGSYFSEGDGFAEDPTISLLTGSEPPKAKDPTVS
# Method in brief: as §1
# [13] = target: T8, SPIC (Homo sapiens, UniProt Q8N5J4 1-248); conditions: protein: recombinant; tags: N-terminal GST; dsDNA, one strand shown
# T8 sequence: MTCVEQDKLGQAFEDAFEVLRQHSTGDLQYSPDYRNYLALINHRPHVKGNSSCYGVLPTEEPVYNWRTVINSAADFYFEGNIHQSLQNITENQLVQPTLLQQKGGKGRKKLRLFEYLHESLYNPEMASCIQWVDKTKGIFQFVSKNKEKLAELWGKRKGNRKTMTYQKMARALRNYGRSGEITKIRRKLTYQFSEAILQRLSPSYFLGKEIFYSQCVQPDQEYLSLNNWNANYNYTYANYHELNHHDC
# Method in brief: as §1
# [14] = target: ELF4 (Homo sapiens, UniProt Q99607 1-663); conditions: protein: recombinant; tags: N-terminal GST; dsDNA, one strand shown
# Sequence of ELF4 (Q99607 whole entry): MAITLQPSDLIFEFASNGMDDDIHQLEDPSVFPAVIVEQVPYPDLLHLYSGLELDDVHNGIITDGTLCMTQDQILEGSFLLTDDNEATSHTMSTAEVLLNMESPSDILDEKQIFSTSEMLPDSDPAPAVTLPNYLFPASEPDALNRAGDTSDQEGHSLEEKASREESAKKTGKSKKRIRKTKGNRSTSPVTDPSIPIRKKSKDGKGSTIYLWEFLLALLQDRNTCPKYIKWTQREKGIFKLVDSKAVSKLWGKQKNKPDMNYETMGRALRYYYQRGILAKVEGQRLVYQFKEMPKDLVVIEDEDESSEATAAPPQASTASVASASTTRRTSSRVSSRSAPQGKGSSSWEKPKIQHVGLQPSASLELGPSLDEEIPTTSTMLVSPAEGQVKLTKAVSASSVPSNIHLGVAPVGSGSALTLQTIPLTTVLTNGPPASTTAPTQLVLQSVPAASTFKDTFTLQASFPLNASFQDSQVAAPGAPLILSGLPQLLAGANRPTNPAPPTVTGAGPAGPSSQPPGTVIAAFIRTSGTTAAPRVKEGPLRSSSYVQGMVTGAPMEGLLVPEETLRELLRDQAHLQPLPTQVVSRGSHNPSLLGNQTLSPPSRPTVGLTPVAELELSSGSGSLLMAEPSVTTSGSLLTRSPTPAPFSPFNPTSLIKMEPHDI
# Method in brief: as §1
# [15] = target: T9, ELK4 (Homo sapiens, UniProt P28324-2 1-405); conditions: protein: recombinant; tags: N-terminal GST; dsDNA, one strand shown
# T9 sequence: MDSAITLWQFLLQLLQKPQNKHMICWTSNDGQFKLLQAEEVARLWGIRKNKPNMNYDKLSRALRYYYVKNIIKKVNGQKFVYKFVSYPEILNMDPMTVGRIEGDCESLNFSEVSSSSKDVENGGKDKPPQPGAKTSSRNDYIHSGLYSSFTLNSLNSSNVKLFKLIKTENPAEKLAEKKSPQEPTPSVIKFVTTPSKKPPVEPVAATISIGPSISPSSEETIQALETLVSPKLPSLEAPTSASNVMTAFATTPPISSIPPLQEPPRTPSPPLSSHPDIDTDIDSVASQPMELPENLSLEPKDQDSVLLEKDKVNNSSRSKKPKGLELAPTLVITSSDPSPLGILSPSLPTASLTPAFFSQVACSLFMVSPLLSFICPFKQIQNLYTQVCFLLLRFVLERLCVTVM
# Method in brief: as §1
# [16] = target: T10, ETV2 (Homo sapiens, UniProt O00321 1-342); conditions: protein: recombinant; tags: N-terminal GST; dsDNA, one strand shown
# T10 sequence: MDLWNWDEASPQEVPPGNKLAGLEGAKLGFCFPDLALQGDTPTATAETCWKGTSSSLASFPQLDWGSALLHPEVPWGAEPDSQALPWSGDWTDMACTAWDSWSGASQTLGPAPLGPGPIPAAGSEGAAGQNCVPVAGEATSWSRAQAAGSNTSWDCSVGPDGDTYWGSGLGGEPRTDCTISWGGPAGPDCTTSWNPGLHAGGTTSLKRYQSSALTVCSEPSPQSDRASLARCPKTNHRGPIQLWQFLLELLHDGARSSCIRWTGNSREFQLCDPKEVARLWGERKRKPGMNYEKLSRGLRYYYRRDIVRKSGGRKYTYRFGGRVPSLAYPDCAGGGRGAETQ
# Method in brief: as §1
# [17] = target: T11, ELF3 (Homo sapiens, UniProt P78545 1-371); conditions: protein: recombinant; tags: N-terminal GST; dsDNA, one strand shown
# T11 sequence: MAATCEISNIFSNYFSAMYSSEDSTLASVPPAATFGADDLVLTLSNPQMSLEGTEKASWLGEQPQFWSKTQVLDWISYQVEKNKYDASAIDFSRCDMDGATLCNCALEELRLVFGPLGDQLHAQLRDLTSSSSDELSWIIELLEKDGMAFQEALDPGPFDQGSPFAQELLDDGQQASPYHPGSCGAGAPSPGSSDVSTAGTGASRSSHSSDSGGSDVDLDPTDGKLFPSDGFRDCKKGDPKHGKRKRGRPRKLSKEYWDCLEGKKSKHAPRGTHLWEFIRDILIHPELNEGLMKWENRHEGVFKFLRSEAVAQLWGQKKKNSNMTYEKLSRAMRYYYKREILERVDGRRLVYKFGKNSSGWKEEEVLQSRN
# Method in brief: as §1
# [18] = target: CRX (Homo sapiens, UniProt O43186 1-299); conditions: protein: recombinant; tags: N-terminal GST; dsDNA, one strand shown
# Sequence of CRX (O43186 whole entry): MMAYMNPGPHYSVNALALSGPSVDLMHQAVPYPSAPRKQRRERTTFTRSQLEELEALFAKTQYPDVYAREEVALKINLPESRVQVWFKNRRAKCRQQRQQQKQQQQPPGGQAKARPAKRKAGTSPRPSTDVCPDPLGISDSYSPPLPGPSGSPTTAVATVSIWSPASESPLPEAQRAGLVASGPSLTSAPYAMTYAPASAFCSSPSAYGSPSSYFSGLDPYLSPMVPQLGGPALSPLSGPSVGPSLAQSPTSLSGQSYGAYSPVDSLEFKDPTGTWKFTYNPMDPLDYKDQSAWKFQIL
# Method in brief: as §1
# [19] = target: ETV1 (Homo sapiens, UniProt P50549 1-477); conditions: protein: recombinant; tags: N-terminal GST; dsDNA, one strand shown
# Sequence of ETV1 (P50549 whole entry): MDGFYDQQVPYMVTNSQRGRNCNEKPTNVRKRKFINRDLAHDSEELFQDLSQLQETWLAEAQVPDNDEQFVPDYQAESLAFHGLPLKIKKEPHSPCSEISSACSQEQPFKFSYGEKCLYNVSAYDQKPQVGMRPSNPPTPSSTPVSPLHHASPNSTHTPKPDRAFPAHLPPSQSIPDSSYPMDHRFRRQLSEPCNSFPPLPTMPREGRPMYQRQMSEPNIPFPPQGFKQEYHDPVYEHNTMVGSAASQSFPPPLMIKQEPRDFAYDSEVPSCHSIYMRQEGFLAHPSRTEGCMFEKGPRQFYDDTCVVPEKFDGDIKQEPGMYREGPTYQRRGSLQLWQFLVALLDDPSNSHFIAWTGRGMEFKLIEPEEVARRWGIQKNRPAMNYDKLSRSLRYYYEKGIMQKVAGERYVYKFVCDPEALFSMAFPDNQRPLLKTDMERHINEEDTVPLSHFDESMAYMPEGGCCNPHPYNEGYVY
# Method in brief: as §1
sequence,measurement,setting,value
TTGGCA,binding signal,[1],"1.15 fold enrichment (6-mer frequency, TF over GST control)"
same,binding signal,[2],"1.23 fold enrichment (6-mer frequency, TF over GST control)"
same,binding signal,[3],"1.08 fold enrichment (6-mer frequency, TF over GST control)"
same,binding signal,[4],"1.15 fold enrichment (6-mer frequency, TF over GST control)"
same,binding signal,[5],"1.13 fold enrichment (6-mer frequency, TF over GST control)"
same,binding signal,[6],"1.08 fold enrichment (6-mer frequency, TF over GST control)"
same,binding signal,[7],"1.16 fold enrichment (6-mer frequency, TF over GST control)"
same,binding signal,[8],"1.15 fold enrichment (6-mer frequency, TF over GST control)"
same,binding signal,[9],"1.17 fold enrichment (6-mer frequency, TF over GST control)"
same,binding signal,[10],"1.13 fold enrichment (6-mer frequency, TF over GST control)"
same,binding signal,[11],"1.07 fold enrichment (6-mer frequency, TF over GST control)"
same,binding signal,[12],"1.04 fold enrichment (6-mer frequency, TF over GST control)"
same,binding signal,[13],"1.17 fold enrichment (6-mer frequency, TF over GST control)"
same,binding signal,[14],"1.16 fold enrichment (6-mer frequency, TF over GST control)"
same,binding signal,[15],"1.34 fold enrichment (6-mer frequency, TF over GST control)"
same,binding signal,[16],"1.25 fold enrichment (6-mer frequency, TF over GST control)"
same,binding signal,[17],"1.07 fold enrichment (6-mer frequency, TF over GST control)"
same,binding signal,[18],"1.12 fold enrichment (6-mer frequency, TF over GST control)"
same,binding signal,[19],"1.18 fold enrichment (6-mer frequency, TF over GST control)"

# — paper PMC7862700, “An all-to-all approach to the identification of sequence-specific readers for epigenetic DNA modifications on cytosine”
